The source made the active and inactive calls. The rule behind the calls is not given here.
Molecular target: Mucolipin-3 (Homo sapiens) (UniProt Q8TDD5)
Experiment: TRPML3 and TRPML2 channel agonists, cell-based, patch clamp, Fura-2 profiling panel (AID 2116)
Details: HEK293 cells expressing TRPML3-YFP, TRPML3 Patch Clamp Assay; patch clamp current at -80 mV

Chain of Mucolipin-3 (Homo sapiens) (Q8TDD5 whole entry, looked up): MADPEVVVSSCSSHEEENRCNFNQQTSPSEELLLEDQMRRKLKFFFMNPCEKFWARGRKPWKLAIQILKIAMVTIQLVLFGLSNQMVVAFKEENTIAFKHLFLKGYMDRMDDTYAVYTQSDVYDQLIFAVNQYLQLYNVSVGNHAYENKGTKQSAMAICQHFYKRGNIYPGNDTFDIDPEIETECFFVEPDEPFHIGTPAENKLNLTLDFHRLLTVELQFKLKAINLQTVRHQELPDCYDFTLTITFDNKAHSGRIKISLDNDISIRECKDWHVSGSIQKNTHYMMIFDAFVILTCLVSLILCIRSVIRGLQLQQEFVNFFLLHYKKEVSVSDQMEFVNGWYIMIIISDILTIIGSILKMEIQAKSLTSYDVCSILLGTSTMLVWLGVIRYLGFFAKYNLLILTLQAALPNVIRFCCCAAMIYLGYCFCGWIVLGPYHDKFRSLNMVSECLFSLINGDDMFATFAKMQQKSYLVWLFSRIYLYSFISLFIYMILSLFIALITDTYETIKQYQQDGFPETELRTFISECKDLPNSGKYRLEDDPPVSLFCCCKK

| Compound | current density [nA/pF] | outcome |
| --- | --- | --- |
| O=S(=O)(Nc1ccccc1N1CCOCC1)c1ccc(Cl)s1 | -0.37 | active; no effect on six other TRP channels |
| Cc1ccc(S(=O)(=O)Nc2ccccc2-c2ccccc2)cc1 | -0.02 | active; no effect on six other TRP channels |
| O=S(=O)(NC1CCCCC1N1CCOCC1)c1ccc(Cl)cc1 (stereo not given) | -0.55 | active; no effect on six other TRP channels |
| O=S(=O)(Nc1ccccc1N1CCCCC1)c1ccc(Cl)s1 | -0.24 | active; no effect on six other TRP channels |
| Cc1ccc(N2CCN(S(=O)(=O)N3CCCCC3)CC2)c(C)c1 | -0.42 | active; no effect on six other TRP channels |
